Compound activity from PubChem.
KCNH2 3.1 inh: qHTS for Inhibitors of KCHN2 3.1: Mutant qHTS; activity change, % (tested at about 1.8 µM); U2OS KCNH2 3.1, thallium flux FluxOr; hits give low values; 340,000 tested, 0.95% active;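 active = maximum activity change below -70%; inconclusive = maximum activity change from -70% to -50%; inactive = maximum activity change above -50%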;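 note: thallium influx rate constant from kinetic fluorescence after stimulation buffer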
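U2OS cells transduced with KCNH2 3.1 mutant virus (1.77 x 10^8 /mL, 4 h), plated overnight at 37 C, loaded 45 min with FluxOr dye plus Red40 quencher. Thallium flux rate constant from kinetic reads after stimulation buffer, normalised to controls.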
hERG WT inh: qHTS for Inhibitors of KCHN2 3.1: Wildtype qHTS; Voltage-gated inwardly rectifying potassium channel KCNH2 (Homo sapiens), Q12809; U2OS, BacMam KCNH2, thallium flux FluxOr; hits give low values; activity change, % at 1.84 µM; 340,000 tested, 0.37% active; AID 720551, 2013;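 active = maximum activity change below -70%; inconclusive = maximum activity change between -70% and -50%; inactive = maximum activity change above -50%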
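U2OS cells transduced with wild-type KCNH2 virus are loaded with FluxOr dye for 45 min, and thallium flux is measured in kinetic reads before and after stimulation buffer. Rate constants are normalized to DMSO controls.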
TRPV1 PAM: HTS Assay for Compounds that Act as Potentiators of the Vanilloid Receptor 1. Transient receptor potential cation channel subfamily V member 1 (Homo sapiens), Q8NER1. TRPV1-expressing cells, Fluo-8 calcium influx, capsaicin EC20 potentiation. potentiation, % at 8.33 µM. 320,000 tested, 0.02% active; in the data active = potentiation above about 80%; inconclusive = between about 30% and that limit
Target sequence (Q8NER1 whole entry, looked up): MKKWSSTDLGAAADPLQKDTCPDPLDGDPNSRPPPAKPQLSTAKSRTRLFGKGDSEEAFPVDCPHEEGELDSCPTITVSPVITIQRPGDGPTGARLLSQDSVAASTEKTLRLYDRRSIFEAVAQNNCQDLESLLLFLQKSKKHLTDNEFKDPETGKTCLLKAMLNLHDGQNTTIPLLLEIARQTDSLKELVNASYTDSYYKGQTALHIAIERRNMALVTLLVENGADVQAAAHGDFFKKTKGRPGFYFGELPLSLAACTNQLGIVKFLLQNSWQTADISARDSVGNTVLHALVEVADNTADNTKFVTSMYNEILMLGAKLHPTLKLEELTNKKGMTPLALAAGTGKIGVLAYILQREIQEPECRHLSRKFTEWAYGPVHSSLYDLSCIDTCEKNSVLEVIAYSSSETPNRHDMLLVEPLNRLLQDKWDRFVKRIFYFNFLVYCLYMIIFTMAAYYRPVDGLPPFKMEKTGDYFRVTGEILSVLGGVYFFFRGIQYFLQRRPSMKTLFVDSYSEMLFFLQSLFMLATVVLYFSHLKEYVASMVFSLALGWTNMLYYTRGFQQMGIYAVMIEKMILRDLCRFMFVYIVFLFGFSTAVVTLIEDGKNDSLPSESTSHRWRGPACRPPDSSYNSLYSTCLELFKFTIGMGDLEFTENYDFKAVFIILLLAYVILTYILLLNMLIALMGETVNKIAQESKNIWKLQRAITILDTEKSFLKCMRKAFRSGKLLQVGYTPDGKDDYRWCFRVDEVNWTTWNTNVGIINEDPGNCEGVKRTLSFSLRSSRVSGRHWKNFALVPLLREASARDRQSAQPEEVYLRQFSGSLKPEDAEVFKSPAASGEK
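Cells expressing TRPV1 were dye-loaded with Fluo-8 and read kinetically: 10 s baseline, 3 min after compound (agonist portion), then 2 min after EC20 capsaicin (allosteric enhancer portion). Calcium-bound dye fluorescence at 480/520 nm.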
TRPV1 agonist: HTS Assay for Compounds that Act as Agonists of the Vanilloid Receptor 1; TRPV1-expressing cells, Fluo-8 calcium influx, agonist mode; activation, % at 8.33 µM; 320,000 tested, 0.19% active; AID 540275, 2011; in the data active = activation above about 80%; inconclusive = between about 30% and that limit
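TRPV1-expressing cells were cultured overnight at 35.5C and loaded with Fluo-8 calcium dye for 40 to 90 min at room temperature. After a 10 s baseline, compound was added and calcium influx was read kinetically for 3 min (ex 480/em 520 nm).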
TRPML1 blocker: qHTS for Inhibitors of the Human Mucolipin Transient Receptor Potential 1 (TRPML1). activity change, negative = inhibition, % (test concentration not listed). 390,000 tested, 0.02% active. TRPML1-inducible cells, Ca2+ dye fluorescence, FDSS; hits give low values; inhibition of EC80 agonist-evoked calcium signal. Mucolipin-1 (Homo sapiens), Q9GZU1; in the data active = activity change below about -50%; inconclusive = between about -30% and that limit;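 note: stimulus is agonist 54-4 at its EC80 concentration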
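TRPML1-DL cells, Tet-induced overnight (~16 h, 37 °C) at 1,500 cells/well, were loaded with Ca8 no-wash dye plus quencher for 45-90 min at room temperature. Compounds were pinned during FDSS kinetic reading; agonist 54-4 at EC80 (4 uM final) then added.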
TRPML1 ag: qHTS for Agonists of the Human Mucolipin Transient Receptor Potential 1 (TRPML1). 410,000 tested, 0.12% active. TRPML1-expressing cells, Ca2+ dye fluorescence, FDSS. Mucolipin-1 (Homo sapiens), Q9GZU1. activation, % (no concentration beside the values); in the data active = activation above about 50%; inconclusive = mostly about 30% to 49%
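Cells: TRPML1-DL, 1X Tet inducer, ~16 h at 37 degrees C/5% CO2. Dye: ABD Ca8 no-wash + quencher, 45-90 min RT. Read: 10 s baseline, compound add, 110 s agonist phase; 54-4 EC80 (4uM final), 110 s antagonist phase.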
A number is an active result; . = inactive; ? = inconclusive; / = no result shown. The list is not random: actives were taken first. Their share in the collection is about 1.3%.

SMILES | KCNH2 3.1 inh | hERG WT inh | TRPV1 PAM | TRPV1 agonist | TRPML1 blocker | TRPML1 ag
CCCN(CCC)CC(C)(C)NS(=O)(=O)c1ccc(Cl)cc1 | -140 | . | . | . | . | .
CC[C@@H]1CCC[C@@H](O)[C@@H](C)C(=O)O[C@H](C)[C@@H](C)C/C=C(C)/C(OC)=C\C(=O)N(C)C([C@@H](C)CC)C(=O)N(C)[C@@H](C(C)C)C(=O)N(C)[C@@H](COC)C(=O)N2CCC[C@H]2C(=O)N(C)[C@@H](C(C)C)C(=O)N2CCC[C@H]2C(=O)O1 (some centres not stated) | / | / | / | / | / | 51
CCOc1c(Nc2ccc(C(C)C)cc2)c(=O)c1=O | . | . | . | 83 | . | .
O=[N+]([O-])c1ccc(-c2ccc(/C=N/Nc3nc(N4CCCC4)nc(N4CCCC4)n3)o2)cc1 | ? | . | . | . | . | .
NC(=O)c1ccccc1NC(=O)CN1CCN(Cc2ccccc2)CC1 | -76.7 | . | . | . | . | .
COc1ccc(-c2nc3ccccc3n2Cc2ccc(C)cc2)cc1 | / | -122 | . | ? | . | .
O=C(NCCC(=O)N1CCN(c2cccc(Cl)c2)CC1)c1ccc(Br)cc1 | -75 | . | . | ? | . | .
O=c1cc2c(nn1Cc1cccc(Cl)c1)-c1ccccc1CC2 | . | . | . | ? | . | .
CCOc1ccc2nc(N(CCN(C)C)C(=O)c3cc4ccccc4cc3OC)sc2c1 | . | ? | . | . | . | .
COc1ccc(C)cc1N(C(=O)c1ccccc1)c1nc2ccccc2s1 | . | . | ? | . | . | .
COc1ccc(Cl)cc1NC(=O)c1ccc2c(SCC(=O)O)c3c(nc2c1)CCCC3 | . | . | . | . | . | .
CC1(c2ccc(OCC#N)cc2)C=C(c2ccc(OCC#N)cc2)n2nc(C(F)(F)F)nc2N1 (configuration not stated) | -106.3 | . | . | . | . | .
O=C(CCN1CCCCC1)Nc1ccc(Br)cc1 | . | . | . | . | . | .
COc1cc2c(cc1NC(=O)/C=C/c1cc(OC)c(OC)c(OC)c1)oc1ccccc12 | -87 | . | . | . | . | .
Cc1ccccc1Cn1c(SCc2ccc(C(=O)NC(C)c3ccccc3)cc2)nc2ccncc21 (configuration not stated) | / | / | / | / | . | .
COc1ccc(Br)cc1CNC(=O)Cn1nc(C)n2c(cc3cc(F)ccc32)c1=O | / | / | / | / | . | .
O=C(CCOc1ccccc1)NO | / | / | / | / | / | .
Cc1ccc(S(=O)(=O)N2C[C@H]3C(=O)C[C@@H](c4ccccc4)N(S(=O)(=O)c4cccc(C)c4)[C@H]3C[C@H]2c2ccccc2)cc1 | / | / | / | / | . | .
CC(=O)c1cccc(NC(=O)CC(c2ccc(C)cc2)N2Cc3ccccc3C2=O)c1 (configuration not stated) | / | / | / | / | . | .
CCC(C)Sc1cccc(-c2nc3ccc(Cl)cn3c2NCc2ccccc2)c1 (configuration not stated) | . | . | . | 87 | . | .
Cc1ccc(Sc2ccc(CN3CCCC3)cc2[N+](=O)[O-])cc1 | -92.5 | . | . | . | . | .
C(=C\c1ccc2ccccc2n1)/c1cccnc1 | / | / | / | / | / | .
NS(=O)(=O)c1ccc(N2CCN(CCOc3ccc(Cl)cc3)CC2)nc1 | -94.7 | . | . | . | . | .
O=C(Nc1cccc2ccccc12)/C(=C/c1cccc([N+](=O)[O-])c1)NC(=O)c1cccs1 | -89 | . | . | . | . | .
O=C(Nc1ccc(Cl)cc1)N1CCC(c2ccccc2)C1 (configuration not stated) | . | . | . | ? | . | .
SMILES | KCNH2 3.1 inh | hERG WT inh | TRPV1 PAM | TRPV1 agonist | TRPML1 blocker | TRPML1 ag
O=C(N=C1SC2CS(=O)(=O)CC2N1c1ccc(Br)cc1Cl)C1CC1 (configuration not stated) | . | . | . | . | . | .
Cc1ccc(N2CCN(C(=O)C3CCN(c4ncnc5c4nc4n5CCCCC4)CC3)CC2)c(C)c1 | / | / | / | / | . | .
CCOc1ccc(C(=O)Nc2nnc(S(=O)(=O)N(CC)c3ccccc3C)s2)cc1 | / | / | / | / | . | .
COc1ccc(C)c(-n2c(N)cc(=O)n(Cc3ccccc3)c2=O)c1 | -81.6 | . | . | . | . | .
CC(C)C(=O)c1ccc(O)c(O)c1 | -85 | . | . | . | . | .
CN(C)c1cccc(C(=O)N(C)C2CCCN(Cc3ccccc3F)C2)c1 (configuration not stated) | . | -71 | . | . | . | .
O=C(Nc1cccc(Cl)c1)C1=Cc2cc(Cl)ccc2OC1 | . | . | . | ? | . | .
COc1ccc(CNC(=O)C2(CC3CC(c4ccccc4)=NO3)CCN(C(=O)CCCCCBr)CC2)cc1 (configuration not stated) | -133 | -112 | / | / | . | .
Cc1nn(-c2ccccn2)c2c1-c1nc(N)sc1CC2 | / | / | / | / | / | .
COC(=O)CN1C(c2ccc(OC)cc2)=Nc2ccc(Cl)cc2C1c1ccccc1 (configuration not stated) | -95.6 | . | . | . | . | .
CC(C)(C)n1nnnc1C(c1ccccc1)N1CCN(c2ccc(F)cc2)CC1 (configuration not stated) | / | / | / | / | / | .
COc1ccc(/C=N/NC(=O)c2nc(-c3ccccc3)cc(-c3ccccc3)n2)cc1 | -87.5 | . | . | . | . | .
CC(C)(C)OC(=O)N1CCC(c2c(C(=O)N3CCN(C4CCCCC4)CC3)cnn2-c2cccc(Cl)c2)CC1 | / | / | / | / | . | 92
Cc1cccc(CN2C(=O)NC(c3ccccc3)(c3ccccc3)C2=O)c1 | -89.2 | . | . | . | . | .
O=C(NCc1ccc(F)cc1)C1CCCN(c2nc3ccsc3c(=O)s2)C1 (configuration not stated) | . | . | . | 83.0 | . | .
O=C(c1cc(=O)[nH]c2ccccc12)N1CCN(S(=O)(=O)c2ccc3ccccc3c2)CC1 | . | . | . | . | . | .
COc1ccccc1CNC(=O)c1cc2ccc3ccc(C)[nH]c3c2n1 | / | / | / | / | . | .
Cc1cnc(C)c(N2CCN(Cc3cn(C)nc3-c3cccc(Cl)c3)CC2)n1 | -115.4 | . | . | ? | . | .
Cc1cccc(N2C(=O)c3cccc4c(N(C)CCO)ccc(c34)C2=O)c1 | . | . | . | . | . | 77
COC(=O)COc1ccc2c(-c3ccc(OC)cc3)cc(=O)oc2c1 | -79 | ? | . | . | . | .
Cc1ccc(NC(=O)Cc2ccc(-n3c(C)nc4cccnc43)cc2)c(Cl)c1 | / | / | / | / | . | .
